Screening data deposited in PubChem BioAssay by National Center for Advancing Translational Sciences (NCATS).
Most compounds without a hit are left out; they make up all but 8.1% or so of the library.
KB-V1 cytotox = KB-V1 MDR subline cytotoxicity. KB-V1 MDR cells viability, CellTiter-Glo, 72 h. Potency, µM (highest dose often 46.1 µM), actives largely listed as cytotoxic. 3.4% of 400,000 active. AID 1347076; note: % is set by controls: 0 for no effect and ±100 for the full control effect; nearly all actives have a fitted effect of over 60% in size
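KB-V1 MDR subline cells in DMEM (phenol-red free, 10% FBS) exposed to compounds in qHTS concentration series for 72 h at 37 degrees C. Viability read by CellTiter-Glo luminescence; concentration-effect curves fitted after normalization and correction.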
SW480 rerep = inducers of DNA re-replication in SW480 colon cancer cells; AID 624297; Potency, µM (doses to about 46.1 µM), inactives show at the highest dose re-replication activation, hits mostly activators; SW480 DNA re-replication, Hoechst DNA content imaging, 48 h; 1.8% of 340,000 active; note: % of control where 0% means no effect; nearly all actives have a fitted effect of over 55% in size
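First, 250 cells per well were seeded. Next, compound or vehicle (23 nL) was pinned in, plates sat 48 hr at 37 C. Finally Hoechst was added for 40 min before fluorescence scanning.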
KB-3-1 cytotox = KB-3-1 parental cell cytotoxicity; KB-3-1 viability, CellTiter-Glo ATP luminescence, 72 h; Potency, µM (highest dose often 46.1 µM), usual class: cytotoxic; 1.4% of 400,000 active; AID 1347075; note: % is set by controls: 0 for no effect and ±100 for the full control effect; nearly all actives have a fitted effect of over 60% in size
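Viability of parental KB-3-1 cells, measured by CellTiter-Glo luminescence, followed a 72 h incubation at 37 °C with pinned compounds in phenol-red-free DMEM containing 10% FBS.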
MCF10A rereplic = inducers of DNA re-replication in MCF 10A breast cells; Potency, µM (highest dose often 46.1 µM), without a hit: at the highest dose activity, positive = re-replication, hits mostly activators; 2.9% of 350,000 active; AID 624296; MCF 10A DNA re-replication, Hoechst nuclear intensity, 48 h; note: % of control where 0% means no effect; nearly all actives have a fitted effect of over 50% in size
ELG1 DNA repair = ELG1-dependent DNA repair inhibition. Potency, µM (highest dose often 46.1 µM), for inactives: at the highest dose activity change, negative = inhibition, hits mostly inhibitors. HEK293T ELG1-luciferase reporter, luminescence, 16 h; DNA damage induced by 5-fluorouridine. 2.3% of 330,000 active; note: % is set by controls: 0 for no effect and ±100 for the full control effect; nearly all actives have a fitted effect of over 55% in size
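DMSO vehicle served as the neutral condition. Each well held 2,000 cells given 5-fluorouridine plus compound; after 16 hr at 37 °C/5% CO2, ONE-Glo was added and luciferase measured 30 min later.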
ELG1 FLuc counter = luciferase inhibition in cell-free luciferin readout for ELG1 hits | 3% of 350 active | AID 624247 | Potency, µM (doses to about 46.1 µM), inactives show top-dose activity change, negative = inhibition, actives largely listed as inhibitors | shares compounds with ELG1 DNA repair | cell-free firefly luciferase luminescence counter-screen, ViewLux; note: % is set by controls: 0 for no effect and ±100 for the full control effect
ELG1 Luc conf = inhibits ELG1-dependent DNA repair in HEK293T cells, confirmed; AID 624248; shares compounds with ELG1 DNA repair; 68% of 670 active; HEK293T ELG1-luciferase levels, luminescence; cells co-treated with 5-fluorouridine; Potency, µM (highest dose often 46.1 µM), for inactives: at the highest dose activity change, negative = inhibition, actives largely listed as inhibitors; note: % is set by controls: 0 for no effect and ±100 for the full control effect; nearly all actives have a fitted effect of over 55% in size
ELG1 MMS Luc = MMS-stimulated human ELG1 repair inhibition, confirmed; shares compounds with ELG1 DNA repair; HEK293T luciferase-tagged ELG1 level, MMS stimulated; Potency, µM (doses to about 46.1 µM), for inactives: at the highest dose activity change, negative = inhibition, most hits filed as inhibitors; 53% of 670 active; note: % is set by controls: 0 for no effect and ±100 for the full control effect; nearly all actives have a fitted effect of over 60% in size
ELG1 5-FU = confirmation of ELG1 repair inhibitors: viability with 5FU | shares compounds with ELG1 DNA repair | cell viability with 5-FU, ELG1-dependent repair | Potency, µM (doses to about 46.1 µM), inactives show top-dose activity change, negative = viability loss, most hits filed as cytotoxic | 670 tested, under 10 active | AID 624250;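 note: ELG1-luc HEK293T cells cotreated with 5-fluorouridine at 10 µM final; viability measured 16 h after compound addition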
ELG1 MMS viab = confirmation of ELG1 repair inhibitors: viability with MMS; Potency, µM (highest dose often 46.1 µM), without a hit: top-dose activity change, negative = viability loss, most hits filed as cytotoxic; Cell viability with MMS, ELG1-dependent DNA repair; AID 624251; 33% of 670 active; shares compounds with ELG1 DNA repair;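 note: ELG1-luc HEK293T cells co-treated with 10 µM MMS; viability read 16 h after compound addition; % is set by controls: 0 for no effect and ±100 for the full control effect; nearly all actives have a fitted effect of over 60% in size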
ELG1 unstim viab = affects unstimulated cell viability, ELG1 hit counter-screen. shares compounds with ELG1 DNA repair. Potency, µM (top dose mostly 45.9 µM), for inactives: at the top dose activity change, negative = loss of viability, most hits filed as cytotoxic. cell viability counter-screen, unstimulated, luminescence. 8% of 900 active;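 note: compound exposure lasted 16 hours before reading; % is set by controls: 0 for no effect and ±100 for the full control effect; nearly all actives have a fitted effect of over 55% in size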
FLuc enzyme = counter-screen for ELG1 repair inhibitors: firefly luciferase inhibition; shares compounds with ELG1 DNA repair; purified firefly luciferase, luminescence counter-screen; Potency, µM (top dose mostly 57.5 µM), without a hit: at the top dose activity, negative = inhibition, hits mostly inhibitors; 10% of 350 active; AID 624253; note: % is set by controls: 0 for no effect and ±100 for the full control effect
Numbers without * were called inactive; i = inactive; ? = inconclusive; / = no result given. Calls come from the whole dose curve; as a rule, active = well fitted curve in the direction sought with a large enough effect; inconclusive = small, poorly fitted or top-dose-only effect, or another doubt; inactive = no such curve, though single readings can be large; an effect the other way counts as inactive or inconclusive. Potency is the fitted concentration of half-maximal effect.

SMILES	KB-V1 cytotox	SW480 rerep	KB-3-1 cytotox	MCF10A rereplic	ELG1 DNA repair	ELG1 FLuc counter	ELG1 Luc conf	ELG1 MMS Luc	ELG1 5-FU	ELG1 MMS viab	ELG1 unstim viab	FLuc enzyme
CC(=O)OC1OCCOC1NC(=S)Nc1ccc(C)cc1 (configuration not stated)	i	-29%	i	-2%	3%	/	/	/	/	/	/	/
CCN1C(=O)c2ccccc2S(=O)(=O)c2ccc(C(=O)NCCCN(CC(C)C)CC(C)C)cc21	i	-1%	i	-11%	19%	/	/	/	/	/	/	/
O=C1c2ccccc2N2C(=O)c3ccccc3[C@H]2N1c1ccccc1	i	-1%	i	?	?	-9%	20µM*	?	3%	-17%	-12%	-1%
CCOc1ccc(C(C(=O)NCC2CCCO2)N(Cc2cccs2)C(=O)c2snc(C(N)=O)c2N)cc1 (configuration not stated)	?	0%	i	9%	4.6µM*	/	7.9µM*	7.9µM*	-12%	?	?	/
O=C(Nc1ccc(C(F)(F)F)cc1)c1ccccc1-n1cnnn1	i	-6%	i	?	13%	/	/	/	/	/	/	/
